Screening data deposited in PubChem by National Center for Advancing Translational Sciences (NCATS).
JMJD2A Tudor inh = blocks the human JMJD2A Tudor domain; Potency, µM (series often up to 114 µM), actives largely listed as inhibitors; hit rate 4.4% among 390,000; AID 504339; AlphaScreen JMJD2A-Tudor / H3K4me3 peptide binding; note: nearly all actives have a fitted effect of over 50% in size
L3MBTL1 inh = L3MBTL1 (human) inhibition; Q9Y468; AlphaScreen L3MBTL1–H3K9me1 peptide binding; Potency, µM (doses to about 57.1 µM), usual class: inhibitors; hit rate 0.66% among 230,000; AID 485360; note: nearly all actives have a fitted effect of over 60% in size
Target sequence (Q9Y468 whole entry, looked up): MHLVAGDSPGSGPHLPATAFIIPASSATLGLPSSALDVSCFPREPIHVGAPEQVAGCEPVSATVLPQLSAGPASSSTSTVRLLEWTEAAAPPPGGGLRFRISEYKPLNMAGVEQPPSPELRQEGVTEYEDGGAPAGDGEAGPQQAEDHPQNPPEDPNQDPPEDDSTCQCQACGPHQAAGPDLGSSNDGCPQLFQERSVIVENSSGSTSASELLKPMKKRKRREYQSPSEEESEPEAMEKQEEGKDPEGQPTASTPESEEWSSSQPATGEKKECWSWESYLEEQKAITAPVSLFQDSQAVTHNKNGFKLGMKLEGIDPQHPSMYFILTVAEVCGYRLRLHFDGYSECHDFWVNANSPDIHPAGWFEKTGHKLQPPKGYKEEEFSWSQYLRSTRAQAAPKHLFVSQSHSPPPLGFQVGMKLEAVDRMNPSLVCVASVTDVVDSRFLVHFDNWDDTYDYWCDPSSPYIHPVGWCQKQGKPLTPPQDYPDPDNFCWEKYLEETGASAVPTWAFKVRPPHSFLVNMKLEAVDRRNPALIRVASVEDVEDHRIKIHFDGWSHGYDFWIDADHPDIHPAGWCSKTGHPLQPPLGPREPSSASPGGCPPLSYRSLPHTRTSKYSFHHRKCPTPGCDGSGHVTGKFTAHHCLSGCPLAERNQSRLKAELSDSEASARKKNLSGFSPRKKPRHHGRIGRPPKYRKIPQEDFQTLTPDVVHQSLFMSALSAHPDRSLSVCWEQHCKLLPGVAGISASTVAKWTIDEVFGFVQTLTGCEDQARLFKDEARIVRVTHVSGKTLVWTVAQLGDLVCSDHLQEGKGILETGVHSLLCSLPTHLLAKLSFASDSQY
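L3MBTL1 (50 nM) pre-complexed 30 min with biotinylated H3(1-15)K9me1 peptide (75 nM), then compounds added for 30 min at room temperature; AlphaScreen streptavidin donor/nickel chelate acceptor beads (10 ug/mL final) read after 30 min dark incubation.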
G9a block = blocks human histone lysine methyltransferase G9a. hit rate 8.8% among 350,000. AID 504332. Q96KQ7. G9a H3K9 monomethylation, AlphaScreen, 2 h. Potency, µM (titrated, usually from 102 µM), actives largely listed as inhibitors; note: nearly all actives have a fitted effect of over 75% in size
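Enzyme 20 nM + cpd, 15 min RT; add b-H3K9 pep 500 nM / SAM 20 uM; 2 h RT; anti-H3K9me1 Ab 0.5 ug/mL + SA donor / anti-rabbit acceptor beads 20 ug/mL each, 10 min; AlphaScreen read.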
BAZ2B inh = BAZ2B (human) inhibition. AlphaScreen BAZ2B-H3K14Ac peptide displacement. Potency, µM (highest dose often 114 µM), actives largely listed as inhibitors. hit rate 4.4% among 360,000. AID 504333; note: nearly all actives have a fitted effect of over 60% in size
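Inhibition is scored as reduced AlphaScreen emission. The BAZ2B/b-H3(5-23)K14Ac complex (50 nM each) in PBS pH 7.4, 0.01% Tween-20 meets compound (up to 110 uM) for 30 min at RT before bead addition.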
Sfp inh = inhibitors of Bacillus subtilis Sfp phosphopantetheinyl transferase. Q9F4F7. Biochemical Sfp PPTase activity, qHTS. Potency, µM, hits mostly inhibitors. hit rate 3.5% among 310,000. AID 1490;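 note: the enzyme is Sfp with the accession as filed and its product quenches rhodamine fluorescence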
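Sfp 15 nM + cpd, 15 min RT; start w/ rhodamine-CoA 5 uM, BHQ-2-YbbR 12.5 uM (final); 50 mM Hepes pH 7.6, 10 mM MgCl2, 0.01% NP-40, 0.01% BSA; read 525/598 nm at 0 and 30 min.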
HP1b chromo inh = HP1-beta chromodomain-methylated histone interaction inhibition; AlphaScreen HP1-beta / biotin-H3K9me3 peptide binding; AID 540317; Potency, µM (doses to about 114 µM), usual class: inhibitors; hit rate 0.56% among 390,000; P83916; note: nearly all actives have a fitted effect of over 70% in size
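Compound inhibition of the preformed complex between 50 nM HP1-beta and 50 nM biotinylated H3K9me3 peptide was read by AlphaScreen. Buffer was PBS pH 7.4 with 0.01% Tween-20. Incubations ran 30 min at room temperature, with 10 ug/mL donor/acceptor beads.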
A number is an active result; – = inactive; ? = inconclusive; · = no result shown; [ ] = another dose, or the depositor's remark. A selection: hits, their analogues and other compounds. The true share with any hit is near 12%. Calls come from the whole dose curve; as a rule, active = well fitted curve in the direction sought with a large enough effect; inconclusive = small, poorly fitted or top-dose-only effect, or another doubt; inactive = no such curve, though single readings can be large; an effect the other way counts as inactive or inconclusive.

SMILES	JMJD2A Tudor inh	L3MBTL1 inh	G9a block	BAZ2B inh	Sfp inh	HP1b chromo inh
O=C(Nc1ccc2nc(-c3ccco3)c(-c3ccco3)nc2c1)N1CCCC1	14.1µM	·	·	·	·	10µM
S=c1[nH]nc(Cc2cccs2)n1-c1ccccc1Cl	14µM	–	2.2µM	–	–	–
COc1cc2c(cc1OC)C(c1cc3cc(OC)c(OC)cc3[nH]c1=O)N(C(=O)C1CC1)CC2 (stereo unspecified)	–	–	–	–	50µM	–
Cc1ccc2cc(CN(C(=O)c3ccco3)c3ccccc3C)c(=O)[nH]c2c1	–	–	?	–	50µM	–
CCCCCCCCCCC1=C(C)C(=O)C(OC)=C(OC)C1=O	·	·	5µM	·	–	·
Cc1ccc(NC(=O)CSc2nc(-c3ccco3)cc(C(F)(F)F)n2)cc1	–	·	–	–	·	–
O=C(NCCc1nc2ccccc2n1CCOc1ccccc1)C1CCCCC1	–	·	·	·	·	–
C=CCn1c(SCC(=O)NC2CCCC2)nc2scc(-c3ccco3)c2c1=O	–	·	?	?	10µM	–
C#CCOCCOCCOCCNc1nc(N2CCN(C(=O)[C@H](Cc3cc4ccccc4[nH]3)n3cc([C@@H](N)C(C)CC)nn3)CC2)nc(N2CCN(C(=O)[C@H](CCCCN)n3cc([C@@H](N)CO)nn3)CC2)n1 (stereo partly specified)	·	–	–[12.7 µM]	25µM	–	·
CCOC(=O)c1sc(NC(=O)CSc2nc3ccccc3s2)c(C(=O)OCC)c1C	·	–	–	–	–	·
Cc1cc(OCCN2CCCC2)ccc1[N+](=O)[O-]	3.2µM	–	7.9µM	?	–	–
COc1ccc2sc(N(CCN(C)C)C(=O)c3cc(Cl)sc3Cl)nc2c1	–	·	?	·	–	–
O=C(N/N=C/c1cccc2ccccc12)c1cc(C2CC2)[nH]n1	–	·	–	–	–	–
CCOc1ccc(-c2cc(OC(=O)c3ccc(OC)cc3)c3c(C)oc(C)c3c(=O)c2)cc1	–	·	?	–	·	–
CCN1CCN(c2ccc(S(=O)(=O)N3CCOCC3)cc2NC(=O)C(C)Oc2ccc(Cl)cc2)CC1 (stereo unspecified)	–	–	11µM	–	·	–
CCN(CC)CCN(C(=O)c1ccc(S(=O)(=O)N2CCCC2)cc1)c1nc2cc(C)cc(C)c2s1	–	·	?	–	–	–
C[n+]1ccccc1Nc1cc([N+](=O)[O-])ccc1N	–	–	11µM	?	–	–
O=[N+]([O-])c1ccccc1C=NNC(=S)NN=Cc1ccccc1[N+](=O)[O-]	?	·	·	·	·	–
COc1cccc(-c2nc(S(=O)(=O)c3ccc(Cl)cc3)c(NCc3ccccc3)o2)c1	–	·	–	–	·	–
COc1ccc(C(=O)N2CCC[C@@]3(CCN(Cc4ccccc4OC)C3)C2)cc1	·	·	–[12.7 µM]	·	–	·
CCOC(=O)c1c(NC(=S)N2CCCCC2)sc2c1CCN(C(=O)OCC)C2	–	–	?	–	?	?
CCOC(=O)c1csc(NC(=O)CSc2nnnn2-c2ccc(OC)cc2)n1	–	–	–	–	–	–
Cc1cccc2sc(N(CCCN3CCOCC3)C(=O)CS(=O)(=O)c3ccc(F)cc3)nc12	–	–	56.2µM	–	·	–
O=C(c1cc2ccccc2cc1O)N1CCCC1	–	·	–	–	–	–
COC(=O)c1sccc1NC(=O)c1cc(-c2cccc(C)c2)nc2ccccc12	–	–	–	–	15.8µM	–
SMILES	JMJD2A Tudor inh	L3MBTL1 inh	G9a block	BAZ2B inh	Sfp inh	HP1b chromo inh
CCc1nnc(NC(=O)c2sc3nc4c(cc3c2N)CCCCCC4)s1	–	?	45µM	–	–	–
O=c1c2ccccc2n(Cc2ccccc2F)c(=O)n1Cc1ccccc1F	–	–	–	–	–	–
O=CN1CCN(C(=S)NC(=O)c2ccc(Cl)cc2)CC1	–	·	44.7µM	–	–	–
Cc1nc2ccc(N=NN(C)C)cc2[nH]1	–	–	·	–	?	16µM
COc1ccc(CCNC(=O)C2CC(=O)N(c3ccc(C)cc3)C2)cc1OC (stereo unspecified)	–	·	–	–	–	–
C/C(=N\Nc1ccc(C#N)cc1[N+](=O)[O-])c1ccc(O)cc1	–	–	·	–	–	–
CN(C)CCC(=O)c1cccc(Br)c1	–	–	2µM	–	?	?
CCN(CC)CCOC(=O)c1ccc(NC(=O)c2nn(-c3ccc(C)cc3)c(=O)c3c2c2ccccc2n3C)cc1	?	·	3.2µM	·	·	?
Cc1ccc(-c2cc(C(=O)N3CCC(C)CC3)c3ccccc3n2)cc1	–	·	–	–	–	–
Cc1cc(C)cc(NC(=O)CSc2nnc(CNC(=O)c3ccco3)n2C)c1	–	–	–[12.7 µM]	–	·	–
Cc1n[nH]c(C)c1S(=O)(=O)N1CCCC(C(=O)Nc2ccc(Cl)cc2)C1 (stereo unspecified)	–	·	–	·	·	–
C[C@H]1CC[C@@H]2N(C1)C[C@H]1[C@@H]3C[C@H]4[C@@H](C/C(=N\O)[C@H]5C[C@@H](O)CC[C@@]54C)[C@@H]3CC[C@H]1[C@]2(C)O	·	·	·	·	–	·
COc1ccccc1CNC(=O)CCS(=O)(=O)c1cccs1	–	–	45µM	–	–	–
O=C(O)/C=C/C(=O)NNC(=O)c1ccc(Br)cc1	–	–	25µM	–	–	–
CCC1=[N+](CC(=O)c2ccc(C)cc2)CCn2c(C)ccc21	–	–	?	–	–	–
CN1CCN(CCOc2ccc(Cc3ccccc3)cc2)CC1	?	–	?	–	–	–
COc1cccc2cc(-c3nnc(Nc4c(F)cccc4F)s3)c(=O)oc12	–	·	–	–	·	–
O=C(CSc1nc2ccccc2n1CC(=O)N1CCCCC1)N1CCCCC1	–	·	–	–	–	–
O=C(NCCN1CCN(c2cccc(Cl)c2)CC1)c1ccc(CSc2nc3ccncc3[nH]2)cc1	45µM	·	50µM	?	–	–
